Shown are actives, neighbours in structure and some others; about 1.7% of the full set was active somewhere.
GLP1R ag = GLP-1 receptor (human) agonism | 380,000 compounds, 0.007% hits | HEK293 GLP-1R CRE-luciferase, luminescence, 4-6 h; cells express a hypersensitive GLP-1R form | P43220 | Potency, µM (series often up to 45.6 µM), without a hit: at the top dose activation, usual class: activators; also: % of control where 0% means no effect
Target sequence (P43220 whole entry, looked up): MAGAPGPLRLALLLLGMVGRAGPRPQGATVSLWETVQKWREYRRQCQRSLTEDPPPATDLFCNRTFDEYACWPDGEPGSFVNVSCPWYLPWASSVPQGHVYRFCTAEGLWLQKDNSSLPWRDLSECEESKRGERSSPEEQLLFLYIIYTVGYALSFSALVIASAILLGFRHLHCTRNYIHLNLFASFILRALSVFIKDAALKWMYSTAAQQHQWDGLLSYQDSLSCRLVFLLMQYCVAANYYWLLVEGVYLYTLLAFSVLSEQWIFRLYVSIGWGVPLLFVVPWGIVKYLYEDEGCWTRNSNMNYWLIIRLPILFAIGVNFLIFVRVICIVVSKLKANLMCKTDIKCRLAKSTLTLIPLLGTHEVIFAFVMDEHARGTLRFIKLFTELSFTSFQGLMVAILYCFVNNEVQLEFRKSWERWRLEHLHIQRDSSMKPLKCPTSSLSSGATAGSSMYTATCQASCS
HEK293 tox = cytotoxicity in counter-screen for GLP-1R inverse agonists; HEK293 cAMP-luciferase reporter cells, luminescence, 24 h; Potency, µM (highest dose often 38.3 µM), inactives show at the top dose activity change, negative = inhibition, usual class: inhibitors; 410,000 compounds, 0.13% hits;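 also: loss of luciferase light is scored as toxicity; % is scaled to controls: 0 for no effect and ±100 for the full control effect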
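Step one: seed cells (200 cells/uL, DMEM with 10% Nu serum, 1% pen-strep). Step two: 12-hour incubation at 37 deg C. Step three: pin 23 nL compound, incubate 24 hr. Step four: add luciferase reagent, read luminescence 12 min later.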
GLP1R inv ag = GLP-1 receptor (human) inverse agonism | P43220 | HEK293 GLP-1R CRE-luciferase, luminescence, 24 h; GLP-1R form is constitutively active | Potency, µM (series often up to 38.3 µM), inactives show at the top dose activity change, negative = inhibition, hits mostly inhibitors | 410,000 compounds, 1.6% hits | AID 624417; also: % is scaled to controls: 0 for no effect and ±100 for the full control effect; nearly all actives have a fitted effect of over 55% in size
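Cells are plated, allowed 12 hours at 37 deg C, then treated with compounds for 24 hr before luciferase detection reagent is added and luminescence is read after 12 min at room temperature. The HEK293 line carries constitutively active GLP-1R with a cAMP-responsive reporter.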
PTHR1 agonist = agonists of human PTHR1 parathyroid hormone receptor. Q03431. HEK293 GP2 PTHR1 cells, GloSensor cAMP luminescence, 1 h. Potency, µM (titrated, usually from 115 µM), for inactives: at the highest dose activation, actives largely listed as activators. 410,000 compounds, 0.075% hits; also: nearly all actives have a fitted effect of over 55% in size
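HEK-293-derived GP2 cells expressing PTHR1 and a GloSensor cAMP reporter, 3,000/well, plated overnight, given luciferin plus IBMX (each 0.5 mM as added) for 1 h at 37 °C, then compound for 1 h at 37 °C. Luminescence was read after 15 min at room temperature.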
Numbers without * were called inactive; i = inactive; ? = inconclusive; nt = not tested or not shown; [ ] = dose if it differs, or a comment. Calls follow the shape of the dose curve; as a rule, active = well fitted curve in the direction sought with a large enough effect; inconclusive = small, poorly fitted or top-dose-only effect, or another doubt; inactive = no such curve, though single readings can be large; an effect the other way counts as inactive or inconclusive. Potency is read from the fitted curve at half-maximal effect.

SMILES	GLP1R ag	HEK293 tox	GLP1R inv ag	PTHR1 agonist
CCOc1ccc(/C=C/C2=CC(C)(C)NC(=S)N2)cc1	5%	5.6µM*	?	-11%
CN1CCN(Cc2c(O)ccc3occ(C(=O)c4ccccc4)c23)CC1	-4%	3.2µM*	-28%	i
CCOC(=O)c1c(NC(=O)CSc2cn(CCNC(=O)c3ccccc3F)c3ccccc23)sc2c1CCCC2	0%	7%	13%	?
O=C(NCc1ccccc1)c1cccc(COc2ccc(Cl)cc2)c1	-2%	13%	?	-84%[57.5 µM]
C/C=C1\COC(C(=O)NCc2ccccc2)(C(F)(F)F)C=C1C=C(C)C (stereo unspecified)	8%	1%	10µM*	-16%
Cc1ccc(CO/N=C/C2=C(Cl)c3ccccc3CC2)cc1	-1%	22%	-21%	i
CCC(C(=O)OC)n1nnc2sc(-c3ccccc3)cc2c1=O (stereo unspecified)	nt	9%	-6%	-30%
Cc1ccc(-n2nc(C)c(C(=O)NCCCN3CCN(c4cccc(Cl)c4)CC3)c2-n2cccc2)cc1	nt	2%	-34%	-47%
CC(=O)c1ccc(NS(=O)(=O)c2ccc(-n3cccn3)cc2)cc1	1%	5%	10%	i
COC(=O)c1ccccc1NC(=O)Cn1nc(C(F)(F)F)c2c1CCCC2	nt	1%	11µM*	-85%
O=C(c1ccc2c(c1)N(Cc1cccc(Cl)c1)C(=O)c1ccccc1S2(=O)=O)N1CCc2ccccc21	nt	10%	-1%	i
Cc1ccc2c(c1)COc1c3ccc(C(=O)NCC4CC4)cc3nn1-2	4%	17%	14%	-54%
CC(C)(C)c1ccc(OCCCC(=O)Nc2cccc(S(=O)(=O)N3CCOCC3)c2)cc1	-2%	-16%	7.9µM*	-36%
O=C(NNc1ccc([N+](=O)[O-])cc1)c1ccccc1Cl	-3%	1%	1.8µM*	-20%
CC(C)(C)n1ncc2c(=O)n(Cc3c(F)cccc3Cl)cnc21	12%	-4%	2.5µM*	-20%[57.5 µM]
Cc1ccccc1-c1cc(C(=O)NCc2ccc(OC(F)(F)F)cc2)n(CC2CC(c3cccnc3)=NO2)n1 (stereo unspecified)	2%	0%	22µM*	-16%
COc1ccc(C(=O)N[C@H](C(=O)Nc2nc3c(s2)CCCC3)C(C)C)cc1	11%	-4%	?	i
CCCCN1C(=O)C(O)(c2ccccc2)c2cc(Br)ccc21 (stereo unspecified)	15%	-5%	13µM*	-10%
CCCCNC(=O)Cn1ncc2c(C)n(Cc3cccc(Cl)c3)c(C)c2c1=O	nt	1%	8%	-41%
CCOC(=O)c1ccc(/C=C2/C=C(c3ccccc3)N(c3ccc(Cl)c(C(=O)O)c3)C2=O)cc1	-1%	-15%	10µM*	-49%
CCSc1cc(N2CC(C)OC(C)C2)nc(-c2ccccc2Cl)n1 (stereo unspecified)	18%	7%	10µM*	-23%[57.5 µM]
COc1ccccc1NC(=O)Nc1nc(CC(=O)Nc2cccc(F)c2)cs1	-29%	?	?	-37%
Cc1ccc(C(=O)Nc2nnc(S(=O)(=O)N(C)Cc3ccc(F)cc3)s2)cc1	nt	1%	-2%	-6%
CCC(C(=O)OCC(=O)Nc1cc(C)ccc1OC)c1ccccc1 (stereo unspecified)	22%	-8%	10µM*	i
N#CC(c1ccc([N+](=O)[O-])cc1)C(CC(=O)c1ccccc1)c1ccccc1 (stereo unspecified)	9%	4%	11µM*	i
SMILES	GLP1R ag	HEK293 tox	GLP1R inv ag	PTHR1 agonist
COc1ccc(C2=NN(c3ccc(C=O)cc3)C(c3ccccc3)C2)cc1 (stereo unspecified)	8%	408%	10µM*	i
CCS(=O)(=O)N1CCN(C(=O)COc2ccc(-c3ccccc3)cc2)CC1	-11%	-15%	8%	-34%
CSc1ccc(NC(=O)C2(C)CCN2C(=O)c2ccccc2CCc2ccccc2)cc1 (stereo unspecified)	-3%	3%	10µM*	-66%
Cc1c(N)nc([C@@H](CC(N)=O)NC[C@H](N)C(N)=O)nc1C(=O)N[C@H](C(=O)N[C@@H](C)[C@@H](O)[C@@H](C)C(=O)N[C@H](C(=O)NCCc1nc(-c2nc(C(=O)NCCCN[C@H](C)c3ccccc3)cs2)cs1)[C@H](C)O)[C@@H](O[C@H]1O[C@@H](CO)[C@H](O)[C@@H](O)[C@H]1O[C@H]1O[C@@H](CO)[C@@H](O)[C@H](OC(N)=O)[C@H]1O)c1cnc[nH]1	-5%	nt	nt	nt
CC1(C)SC2C(NC(=O)C(c3ccccc3)S(=O)(=O)O)C(=O)N2C1C(=O)O (stereo unspecified)	-2%	nt	nt	nt
COc1ccccc1-c1nnc(SCC(=O)c2ccc(F)cc2)n1-c1ccccc1	0%	-26%	?	-7%
Cc1ccc(C)c(NC(=O)CSc2nnc(-c3cc4occc4n3C)n2-c2ccccc2C)c1	nt	-3%	11µM*	i
COc1cccc(NC(=O)NCc2ccc3c(c2)CCN3C(=O)c2ccccc2)c1	nt	-12%	-22%	i
Cc1ccc(C)c(CNC(=O)c2sc3ncnc(N(C)C4CCCCC4)c3c2C)c1	nt	15%	-11%	-31%
Cc1nc(N2CCN(c3ccccn3)CC2)c2c(C)c(C(=O)Nc3c(C)cc(Br)cc3C)sc2n1	-3%	4%	2µM*	-4%
Cc1ccc(-n2[nH]c(=O)c(-c3ccccn3)c2C)cc1	-4%	?	1µM*	-35%
Cc1ccc(S(=O)(=O)c2nc(-c3ccccc3Cl)oc2N2CCN(C)CC2)cc1	8%	-4%	10µM*	i
O=C(c1ccc2c(c1)OCO2)N1CCC2(CC1)Oc1ccc(Cl)cc1C(=O)C21CC(c2ccccc2)=NO1 (stereo unspecified)	1%	4.5µM*	-12%	-21%
COc1ccccc1N(CC(=O)Nc1ccccc1C(F)(F)F)S(=O)(=O)c1ccc(C)cc1	-2%	4%	?	-15%
COc1ccc2c(c1)CCc1c(C(=O)N3CCOCC3)noc1-2	-2%	-21%	?	-44%[57.5 µM]
O=C(O)c1cccc(NC(=S)NC(NC(=O)c2ccco2)C(Cl)(Cl)Cl)c1 (stereo unspecified)	-1%	1%	11%	-73%
Cc1cccc(Cn2c(=O)n3nc(-c4ccccc4)nc3c3ccccc32)c1	5%	-7%	-17%	-13%
COc1ccccc1N1CCN(C(c2ccccc2)c2nnnn2CCc2ccccc2)CC1 (stereo unspecified)	0%	0%	11µM*	-10%[57.5 µM]
N#C/C(=C/c1ccc(Sc2nc3ccccc3[nH]2)o1)c1cccc(Br)c1	-5%	61%	10µM*	-22%
O=C(Oc1cccc2cccnc12)c1ccc2c(c1)OCCO2	11%	-5%	4µM*	i
CC(C)(C)n1nnnc1C(c1ccc(C(F)(F)F)cc1)N(Cc1ccc(F)cc1)Cc1ccco1 (stereo unspecified)	-15%	4%	?	i
CCOC(=O)C1=C(C)NC(C)=C(C(=O)OCC)C1c1cccc([N+](=O)[O-])c1	-4%	-11%	10µM*	-21%
Cc1cc(C)cc(CN2CCC(Oc3ccc(C(=O)N4CCCC4)cc3)CC2)c1	1%	-30%	10µM*	?
Cc1cccc(CSc2nnc(CCCCCNC(=O)OC(C)(C)C)o2)c1	19%	-1%	7.1µM*	-26%

Screens as filed in PubChem.
